According to publication PMC4336329 (PLoS ONE, 2015):
Screen size: about 310,000 compounds; about 14,000 (4.5%) showed an effect of 50% or more. The effect is printed as a negative number. The list comes from a sample in which strong results are over-represented; it also holds similar structures and randomly drawn compounds.

molecular target: human ether-à-go-go-related gene (hERG) potassium channel (human, UniProt Q12809); test: primary screen, population patch clamp on CHO cells stably expressing hERG; higher = less effect of the substance
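Further: peak tail current of the secondary pulse compared with the same well before compound.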

human ether-à-go-go-related gene (hERG) potassium channel, sequence (Q12809 whole entry, looked up): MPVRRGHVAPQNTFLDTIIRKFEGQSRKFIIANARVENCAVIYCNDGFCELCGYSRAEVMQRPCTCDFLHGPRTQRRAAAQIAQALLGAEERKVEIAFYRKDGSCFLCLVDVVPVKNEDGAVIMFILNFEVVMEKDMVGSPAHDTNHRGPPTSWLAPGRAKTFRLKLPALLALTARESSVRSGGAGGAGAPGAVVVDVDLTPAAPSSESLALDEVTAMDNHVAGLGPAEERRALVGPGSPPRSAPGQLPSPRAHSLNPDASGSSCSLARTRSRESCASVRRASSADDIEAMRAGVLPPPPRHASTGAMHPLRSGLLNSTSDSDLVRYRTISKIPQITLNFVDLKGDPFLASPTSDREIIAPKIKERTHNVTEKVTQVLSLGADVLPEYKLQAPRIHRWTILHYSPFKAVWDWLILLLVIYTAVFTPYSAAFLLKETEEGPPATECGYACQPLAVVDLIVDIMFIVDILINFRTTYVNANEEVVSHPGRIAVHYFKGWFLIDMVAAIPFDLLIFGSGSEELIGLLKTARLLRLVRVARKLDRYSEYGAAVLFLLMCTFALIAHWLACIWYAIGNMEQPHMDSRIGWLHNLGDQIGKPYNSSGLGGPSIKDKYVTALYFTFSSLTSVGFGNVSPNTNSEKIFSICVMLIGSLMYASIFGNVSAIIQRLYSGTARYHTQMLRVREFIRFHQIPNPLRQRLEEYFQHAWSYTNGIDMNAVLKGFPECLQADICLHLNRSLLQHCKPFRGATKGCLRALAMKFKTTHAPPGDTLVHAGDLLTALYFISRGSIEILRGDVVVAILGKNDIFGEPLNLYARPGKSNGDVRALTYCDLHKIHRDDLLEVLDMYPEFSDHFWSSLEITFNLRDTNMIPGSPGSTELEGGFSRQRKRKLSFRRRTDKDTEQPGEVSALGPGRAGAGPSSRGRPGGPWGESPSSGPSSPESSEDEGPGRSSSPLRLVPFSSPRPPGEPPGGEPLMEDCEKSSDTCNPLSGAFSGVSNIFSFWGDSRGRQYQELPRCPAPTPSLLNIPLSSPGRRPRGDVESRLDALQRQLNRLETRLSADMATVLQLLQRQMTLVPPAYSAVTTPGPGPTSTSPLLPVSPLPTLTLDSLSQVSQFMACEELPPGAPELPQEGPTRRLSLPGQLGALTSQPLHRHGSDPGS

Row | SMILES | hERG current change (%, negative = inhibition) at 10uM [%]
1 | O=C(CSc1nc2ccccc2n1CC(=O)NCc1ccccc1)NCc1ccco1 | -20.2
2 | CC(C)(OC(=O)c1ccc(C(F)(F)F)cc1)c1cc2ccccc2c(=O)o1 | 14.6
3 | C/C=C(\C)CN1CCN(c2cccc(C)c2C)CC1 | -3.49
4 | O=C(CN(Cc1ccccc1F)C(=O)c1csnn1)NCc1ccc2c(c1)OCO2 | -22
5 | Cc1cccc(NC(=S)NC2CC3CCC(C2)N3Cc2ccco2)c1 (stereo not shown) | -43.5
6 | O=C(CSc1nc2[nH]ncc2c(=O)[nH]1)NCCc1ccccc1 | 26.9
7 | O=C(NCc1ccccn1)c1ccc(OC2CCN(Cc3ccccc3)CC2)cc1 | -10.2
8 | CC1=NN(c2ccc(Cl)cc2)C(=O)C1 | 3.77
9 | CCn1c(SCC(=O)Nc2ccc(F)cc2)nnc1C1CC1 | -0.652
10 | Cc1ccc(Cn2c(C3CCCN3c3nc(C)cs3)nc3cc(C(F)(F)F)ccc32)cc1 (stereo not shown) | 0.159
11 | Cn1c(=O)n(CC(=O)N2CCN(c3nnc(-c4ccccc4)c4ccccc34)CC2)c2ccccc21 | -56
12 | Cl.NCCCNc1ccc([N+](=O)[O-])cc1C(F)(F)F | -15
13 | Cn1c(Cc2csc(N)n2)nnc1SCC(=O)NCc1ccccc1 | 1.12
14 | CCOC(=O)c1c(NC(=O)Cc2ccccc2)sc2c1CC(C)(C)NC2(C)C | -52
15 | COc1ccc(N2CCN(C(C)C(=O)N3CC(C)OC(C)C3)CC2)cc1.O=C(O)C(=O)O (stereo not shown) | 18
16 | COc1ccc(CNC(C)Cc2cccs2)cc1 (stereo not shown) | -2.79
17 | CCN(CC)CCCN(C(=O)c1ccco1)c1nc(-c2ccc(Cl)cc2)cs1.Cl | -71.2
18 | CC(C)C[C@H]1CN=C(Nc2ccccc2)N1CCC1CCCC1 | -51.5
19 | CC(C)(C)NS(=O)(=O)c1ccc(NC(=O)Cc2ccccc2[N+](=O)[O-])cc1 | 1.66
20 | Cl.c1ccc(SCCOCCN2CCOCC2)cc1 | 14.3
21 | COc1ccccc1Nc1nnc(SCC(=O)N2CCCC2=O)s1 | -11.4

Row | SMILES | hERG current change (%, negative = inhibition) at 10uM [%]
22 | O=C(c1ccc(N2C(=O)CCC2=O)cc1)N1CCOCC1 | 7.4
23 | CCN(CC)CCN(C(=O)c1ccccc1OC)c1nc2ccc(F)cc2s1.Cl | -68.3
24 | NC(=O)C1CCN(C(=O)CN(c2ccc3c(c2)OCCO3)S(=O)(=O)c2ccccc2)CC1 | -18
25 | CCCn1nnnc1NCc1ccc(OC)cc1 | 15.3
26 | COC(=O)C1=C(c2ccc(F)cc2OCc2ccccc2)C[C@@H]2CC[C@H]1N2C(=O)N1CCCCC1 | -9.9
27 | COc1cc2nc(COc3ccc(C#N)cc3)n(CC#N)c(=O)c2cc1OC | -50.7
28 | N#C/C(=N\O)c1nc(-c2ccccc2)cs1 | 15.9
29 | COc1ccc(OC)c(S(=O)(=O)N(C)CC(=O)N2CCOCC2)c1 | 11.3
30 | Br.CCCCCCn1ccc(=N)cc1 | 1.66
31 | COC(=O)c1ccc(N2CCN(C)CC2)c(NC(=O)COc2ccccc2)c1 | -43.9
32 | CN1CCN(C(CNS(=O)(=O)c2ccc([N+](=O)[O-])cc2)c2ccc(F)cc2)CC1 (stereo not shown) | -67.6
33 | OC(COc1ccccc1CNCc1cccnc1)CN1CCc2ccccc2C1 (stereo not shown) | -34.2
34 | CCOc1ccc(CN(C)C(=O)NNC(=O)c2ccc(C)cc2)cc1OC | 16.8
35 | COc1ccc(C(=O)NCc2nnc(SCC(=O)Nc3nnc(C)s3)o2)cc1 | 14.5
36 | CN(CCO)c1nc(N)c2c(N)nc3c(c2c1C#N)CC(=O)N3C1CCCC1 | -63.5
37 | Cc1ccc2c(c1)C1CN(C)CCC1N2C(=O)COc1ccc(N(C)C(=O)C(C)(C)C)cc1 (stereo not shown) | -9.48
38 | O=c1c2ccccc2ncn1-c1ccc([N+](=O)[O-])cc1[N+](=O)[O-] | 10.7
39 | O=C(NCC(c1ccco1)N1CCc2ccccc2C1)c1ccccc1Br (stereo not shown) | -37.5
40 | COC(=O)C1=C(c2ccc(F)cc2OCc2ccccc2)C[C@@H]2CC[C@H]1N2C(=O)NCc1ccc(F)cc1 | -5.76
41 | O=C(c1ccccc1)c1cc(-c2ccccn2)c(N2CCOCC2)s1 | -29.4
42 | COc1ccc(C(=O)NCC(=O)N/N=C/C(C)=C/c2ccccc2)cc1OC | -1.63

Row | SMILES | hERG current change (%, negative = inhibition) at 10uM [%]
43 | CCc1nnc(NC(=O)CSc2nc3c(c(=O)n2C)SC(C)C3)s1 (stereo not shown) | -2.54
44 | O=C(CCC(=O)N1CCOc2ccc(Cl)cc21)NCCCN1CCC(Cc2ccccc2)CC1 | -75
45 | COC(=O)[C@H](CCSC)NC(=O)Nc1ccc(C)cc1 | 11.6
46 | CC(=O)Nc1ccc(N2C(=O)CSC2c2cccc([N+](=O)[O-])c2)cc1 (stereo not shown) | 15.6
47 | CC(=O)c1cn(CC(=O)Nc2ccccc2F)c2ccccc12 | 2.54
48 | O=C(N/C(=C\c1ccc2c(c1)OCO2)C(=O)N1CCOCC1)c1cccs1 | -42.8
49 | CC[N+](CC)(CC#Cc1ccccc1)CC(=O)c1ccc(Cl)cc1 | -60.3
50 | COc1cc(/C=N/n2cnnc2)ccc1OCc1ccccc1 | 6.55
51 | O=C(CN1CCC(c2nc3ccccc3s2)CC1)NCc1ccccc1 | -67.5
52 | O=[N+]([O-])c1ccc(/C=N/N2CCN(Cc3ccccc3)CC2)cc1 | -56.3
53 | CCN(c1cccc(C)c1)S(=O)(=O)c1ccc(-c2cc(C)no2)s1 | 5.94
54 | O=C(Nc1ccc(N2CCOCC2)c(Cl)c1)c1ccc(Br)o1 | -31.9
55 | Nc1ccccc1-c1nnc(-c2ccc(-c3ccccc3)cc2)o1 | 10.1
56 | CCCn1c(CN2CCN(C(=O)OCC)CC2)nc2cc(NC(C)=O)ccc21 | 12.8
57 | Cc1csc(C(C)NC(=O)c2ccc(OC3CCN(CCc4ccccc4)CC3)cc2)n1 (stereo not shown) | -66.2
58 | CCN1CCN(C(=O)c2cc3sccc3n2CC(=O)c2ccccc2)CC1 | -45.5
59 | Cc1ccc(NC(=O)c2cccc(S(=O)(=O)N3CCCC3)c2)nc1 | -7.18
60 | COc1cc(NS(=O)(=O)c2ccc(N/C=C(\C=O)c3nc4cc(Cl)ccc4o3)cc2)nc(OC)n1 | -2.34
61 | COC(=O)c1ccc(NC(=O)Cn2cnc3c(nnn3-c3cccc(OC)c3)c2=O)cc1 | 3.08
